Here are results for 30 molecules from PubChem BioAssay AID588590 (National Center for Advancing Translational Sciences (NCATS), 2011).

The campaign covered roughly 390,000 compounds. About 4,000 (1%) were called active. Another 7% or so got no clear call; they are omitted. The sample holds actives, similar compounds and a random draw of the others, so the mix is not that of the screen. Calls come from the whole dose curve; as a rule, active = well fitted inhibition curve with a large enough effect; inconclusive = small, poorly fitted or top-dose-only effect, or another doubt; inactive = no such curve, though single readings can be large or run the other way.
Potency is the fitted concentration of half-maximal effect.

Sequence of DNA polymerase iota (Homo sapiens) (Q9UNA4 whole entry, looked up): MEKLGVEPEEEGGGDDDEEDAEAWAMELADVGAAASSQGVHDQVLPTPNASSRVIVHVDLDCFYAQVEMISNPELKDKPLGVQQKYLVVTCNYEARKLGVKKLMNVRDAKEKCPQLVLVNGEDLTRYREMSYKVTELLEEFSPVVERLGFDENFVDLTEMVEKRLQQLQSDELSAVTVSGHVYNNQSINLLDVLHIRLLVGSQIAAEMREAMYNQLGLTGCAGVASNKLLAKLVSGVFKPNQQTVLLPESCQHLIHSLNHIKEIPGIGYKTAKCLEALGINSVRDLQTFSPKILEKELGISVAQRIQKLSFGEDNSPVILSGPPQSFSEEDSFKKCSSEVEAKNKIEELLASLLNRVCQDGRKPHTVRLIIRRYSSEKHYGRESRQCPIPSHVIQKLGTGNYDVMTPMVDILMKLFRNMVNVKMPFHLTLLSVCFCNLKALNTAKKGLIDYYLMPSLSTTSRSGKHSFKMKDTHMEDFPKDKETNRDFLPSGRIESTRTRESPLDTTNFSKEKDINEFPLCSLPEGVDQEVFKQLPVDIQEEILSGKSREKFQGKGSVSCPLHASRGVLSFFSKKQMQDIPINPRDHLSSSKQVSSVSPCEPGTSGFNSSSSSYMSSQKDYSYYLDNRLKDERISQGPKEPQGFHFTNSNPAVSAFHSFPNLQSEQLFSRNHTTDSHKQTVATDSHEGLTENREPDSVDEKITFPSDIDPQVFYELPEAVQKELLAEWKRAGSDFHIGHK

This test concerns the target DNA polymerase iota (Homo sapiens) (UniProt Q9UNA4). Briefly: qHTS for Inhibitors of Polymerase Iota. As to conditions: Pol iota fluorescent replication assay, 10 min; series mostly up to 115 µM; activity, negative = inhibition: at the top concentration. In short, it runs like this:
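Pol iota at 10 nM preincubated 15 min with compounds at room temperature; reaction started with fluorescent substrate, 50 nM final. Fluorescence read kinetically at 0 and 10 min; buffer-only wells as negative control.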
As for `COc1ccc2[nH]c(=O)c(CNc3ccc(C)c(C)c3)cc2c1`, the “activity, negative = inhibition” value was 6.15% (inactive).

`CCOc1ccc(C(=O)COC(=O)c2ccc(-n3cnnn3)cc2)cc1`: the “activity, negative = inhibition” value was 32.9% (inactive).

As to `Cc1ccnc(-n2sc3ccccc3c2=O)n1`, the Potency was 25.1 µM (active). In the case of `O=C(COC(=O)c1cc(=O)[nH]c2ccccc12)Nc1nc(-c2cccc(Br)c2)cs1`, the “activity, negative = inhibition” value was 150% (inactive). For the molecule `CN(C)c1ccc(/C=N\Nc2ccc([N+](=O)[O-])cc2[N+](=O)[O-])cc1Cl`, the “activity, negative = inhibition” value is -14% (inactive). Turning to `O=S(=O)(NCc1ccccc1)c1ccc(S(=O)(=O)N2CCCC2)cc1`, the “activity, negative = inhibition” value was 55.4% (inactive).

For `CCOC(=O)N1CCC(C(N)=O)CC1`, the “activity, negative = inhibition” value is 10.7% (inactive). For the molecule `Cc1ccn2c(=O)nc(SCC(=O)NCc3ccc4c(c3)OCO4)nc2c1`, the Potency was 44.7 µM (active). As for `COc1cc(/C=C/C(=O)OCC(=O)NC2CC2)cc(OC)c1OC`, the “activity, negative = inhibition” value was -18% (inactive). As to `COc1ccc(CCNC(=O)COC(=O)c2cnc(Cl)c(Cl)c2)cc1`, the “activity, negative = inhibition” value is 28% (inactive).

Turning to `O=C(NCCc1ccco1)c1ccc(OCc2cn3ccccc3n2)cc1`, the Potency was 44.7 µM (active).

For the molecule `O=S(=O)(NCc1ccco1)c1cnc(Cl)c(Cl)c1`, the “activity, negative = inhibition” value was -22.2% (inactive). Regarding `Cc1ccccc1N/N=C/c1ccc(N2CCOCC2)cc1`, the “activity, negative = inhibition” value is -12.5% (inactive). Consider `COc1cccc(Cn2c(SCc3ccc(C(=O)N4CCCCC4)cc3)nc3ccncc32)c1`, for which the “activity, negative = inhibition” value was 3.02% (inactive). Still for that read-out and setting: the same measure for `CCCc1nc2sc3c(c2c(=O)n1NC(=O)CCCl)CCCC3`: -14.2% (inactive); for `O=C(NC1CC(=O)N(c2ccccc2)C1)c1ccco1` (stereo not given): 18.3% (inactive). `Cn1c(N)c(C(=O)COC(=O)c2ccccc2NCc2ccco2)c(=O)n(C)c1=O`: the “activity, negative = inhibition” value was 15.1% (inactive).

For the molecule `CCc1nnc(NC(=O)CCC(=O)NCc2ccccc2OC)s1`, the “activity, negative = inhibition” value was 14.9% (inactive). In the case of `O=C(CCCOc1ccccc1)NCc1ccco1`, the “activity, negative = inhibition” value was 13.6% (inactive). `O=C(COC(=O)c1ccccc1C(=O)N1CCN(c2ccccc2)CC1)NCc1ccccc1`: the “activity, negative = inhibition” value is 151% (inactive). With `Cc1ccc(Cn2c(=O)n(-c3ccc(C)cc3)c(=O)c3c2c2cc(C)ccc2n3C)cc1`, the “activity, negative = inhibition” value is 1.68% (inactive). `Nc1ncnc2nnsc12`: the “activity, negative = inhibition” value was -2.97% (inactive).

`O=C(Nc1ccc2oc(-c3ccc(O)c(Br)c3)nc2c1)c1cc2ccccc2o1`: the “activity, negative = inhibition” value was 25% (inactive). Regarding `Cc1cccc(C)c1NC(=O)COC(=O)c1ccccc1O`, the “activity, negative = inhibition” value is 86.2% (inactive). On to `OC[C@@H]1O[C@H](n2cnc3c(SCc4ccccc4)ncnc32)[C@H](O)[C@H]1O`, for which the “activity, negative = inhibition” value is 17.3% (inactive). On to `CN(c1ccccc1)S(=O)(=O)c1ccc(Cl)c(C(=O)OCC(=O)N2CCOCC2)c1`, for which the “activity, negative = inhibition” value was 166% (inactive). As to `O=C1C(Cl)=C(Oc2ccccc2)C(=O)c2ccccc21`, the Potency is 1.78 µM (active). `Cc1ccccc1NC(=O)CN1C(=O)N/C(=C\c2cccn2-c2cccc(C(=O)O)c2)C1=O`: the Potency is 5.62 µM (active). `O=C(COC(=O)c1cc(S(=O)(=O)N2CCOCC2)ccc1Cl)NCCc1ccccc1`: the “activity, negative = inhibition” value is 45.3% (inactive). For the molecule `Cc1cc(/C=C2\SC(=O)N(C)C2=O)c(C)n1-c1cccc(C(=O)O)c1`, the Potency is 17.8 µM (active).
